Test [1] can be described thus: qHTS assay to identify small molecule agonists of the peroxisome proliferator-activated receptor delta (PPARd) signaling pathway - cell viability counter screen (AID 743211). Further: nearly all actives have a fitted effect of over 55% in size. Further: potency means the concentration at half of the fitted maximal effect. The procedure, abridged: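 Following 5 h plating at 37 C and 5% CO2, PPARd UAS-bla HEK293H cells took up test compounds for 17 h. Viability was quantified by luminescence 30 min after CellTiter-Glo addition at room temperature.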

Test [2] is described as follows: qHTS assay to identify small molecule antagonists of the peroxisome proliferator-activated receptor delta (PPARd) signaling pathway - cell viability counter screen (AID 743213). Further: nearly all actives have a fitted effect of over 50% in size. Further: potency means the concentration at half of the fitted maximal effect. The procedure, abridged:
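Luminescence from CellTiter-Glo, added after the bla read and incubated 30 min at room temperature, gives viability of HEK293H PPARd-bla cells exposed to compounds for 17 h at 37 C with 300 nM L165041.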

The target of test [3] is Peroxisome proliferator-activated receptor delta (Homo sapiens) (UniProt Q03181). The experiment in a line: qHTS assay to identify small molecule antagonists of the peroxisome proliferator-activated receptor delta (PPARd) signaling pathway (AID 743215; active means well fitted inhibition curve with a large enough effect in the signal ratio in the repeat runs, not every such curve was filed as active; the % refers to the signal ratio;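 further: cells stimulated with agonist L165041 at 300 nM final during compound exposure; series mostly up to about 62 µM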). The procedure, abridged:
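Read-out is beta-lactamase FRET fluorescence, measured 2 h after substrate addition at room temperature. Beforehand, UAS-bla HEK293H cells carrying the PPARd reporter were exposed to compounds with L165041 at 300 nM final for 17 h at 37 C.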

Test [4] can be described thus: qHTS assay to identify small molecule agonists of the farnesoid-X-receptor (FXR) signaling pathway - cell viability counter screen (AID 743218). Further: nearly all actives have a fitted effect of over 45% in size. Further: potency means the concentration at half of the fitted maximal effect. The procedure, abridged:
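HEK 293T FXR-bla cells; 5 h pre-incubation, 16 h compound exposure at 37 C; LiveBLAzer substrate 2 h RT, then CellTiter-Glo 30 min RT, luminescence.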

A short description of test [5]: qHTS assay to identify small molecule antagonists of the farnesoid-X-receptor (FXR) signaling pathway - cell viability counter screen (AID 743221; active means well fitted cell-killing curve with a large enough effect in the repeat runs, not every such curve was filed as active; further: nearly all actives have a fitted effect of over 50% in size). The essentials: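 Compound effects on cell number were measured as CellTiter-Glo luminescence in HEK 293T cells expressing FXR-UAS-bla, after 16 h at 37 C with 50 uM CDCA (final).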
The nature of test [6]: qHTS assay to identify small molecule agonists of the vitamin D receptor (VDR) signaling pathway - cell viability counter screen (AID 743224). Further: nearly all actives have a fitted effect of over 50% in size. Further: potency means the concentration at half of the fitted maximal effect. The essentials:
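Luminescence from CellTiter-Glo, read after 30 min at room temperature, reports viability of VDR-bla cells treated with compounds for 16 h at 37C in the wells used for the beta-lactamase FRET read.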

Test [7] in a line: qHTS assay to identify small molecule antagonists of the vitamin D receptor (VDR) signaling pathway - cell viability counter screen (AID 743225). Further: nearly all actives have a fitted effect of over 50% in size. Further: potency means the concentration at half of the fitted maximal effect. The essentials:
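In this counter screen, VDR-bla HEK 293T cells receive test compound plus 3 nM final calcitriol for 16 h at 37C. Room-temperature steps of 2 h with the beta-lactamase substrate, then 30 min with CellTiter-Glo, precede the luminescence read.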

Test [8] in a line: qHTS assay to identify small molecule agonists of the NFkB signaling pathway - cell viability counter screen (AID 1159515; calls by dose curve; further: series mostly up to about 61 µM; nearly all actives have a fitted effect of over 55% in size). The essentials:
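Luminescence from CellTiter-Glo (30 min, room temperature) gives viability, measured in the same wells as the beta-lactamase reporter read. Cells were NFkB-bla ME-180, 2,000 per well, treated 5 hr with compounds.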

Test [9] in a line: qHTS assay to identify small molecule agonists of the endoplasmic reticulum stress response signaling pathway (AID 1159516; active means well fitted activation curve with a large enough effect in the signal ratio in the repeat runs, not every such curve was filed as active; the % refers to the signal ratio). The procedure, abridged: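 Read-out is beta-lactamase cleavage of a FRET substrate (405 nm excitation; 460 and 530 nm emissions) in ESRE-bla HeLa cells after a 5 hr compound exposure at 37 C. Substrate incubation ran 2 hr at room temperature.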
A short description of test [10]: qHTS assay to identify small molecule agonists of the endoplasmic reticulum stress response signaling pathway - cell viability counter screen (AID 1159517; calls by dose curve). The procedure, abridged:
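Counter-screen wells were identical to the reporter wells. Cells were plated at 1,500 per well and dosed for 5 hr, then read for luminescence 30 min after CellTiter-Glo addition.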

Test [11] in a line: qHTS assay to identify small molecule antagonists of the retinoid-related orphan receptor gamma (ROR-gamma) signaling pathway - cell viability counter screen (AID 1159520). Further: nearly all actives have a fitted effect of over 50% in size. The procedure, abridged:
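Tet-on ROR gamma CHO cells were given compounds for 2 hr, then doxycycline hyclate at 1 uM final, and incubated 16 hr at 37 C. Viability was measured as ATP content by CellTiter-Glo luminescence.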

Test [12] concerns the target Peroxisome proliferator-activated receptor delta (Homo sapiens) (UniProt Q03181). The experiment in a line: qHTS assay to identify small molecule agonists of the peroxisome proliferator-activated receptor delta (PPARd) signaling pathway (AID 743212; calls by dose curve). The essentials: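 Quantitative high-throughput agonist screen in a HEK293H beta-lactamase reporter line under UAS control. Compounds in DMSO, at 37 C. Fluorescence read after 2 h with FRET substrate at room temperature.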

The target in test [13] is Vitamin D3 receptor (Homo sapiens) (UniProt P11473). The experiment in a line: qHTS assay to identify small molecule antagonists of the vitamin D receptor (VDR) signaling pathway (AID 743223; active means well fitted inhibition curve with a large enough effect in the signal ratio in the repeat runs, not every such curve was filed as active; the % refers to the signal ratio). The essentials:
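Beta-lactamase activity in VDR-bla cells is measured by FRET substrate fluorescence (2 h, room temperature) after cells spend 16 h at 37C with test compound and 3 nM final 1alpha,25-dihydroxyvitamin D3.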

Test [14] has as its target Nuclear receptor ROR-gamma (Homo sapiens) (UniProt P51449). The experiment in a line: qHTS assay to identify small molecule antagonists of the retinoid-related orphan receptor gamma (ROR-gamma) signaling pathway (AID 1159521). The essentials:
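Screening format: cell-based luciferase reporter in CHO cells with doxycycline-inducible RORγ. Compound pre-exposure lasts 2 h, doxycycline is 1 uM final, induction runs 16 h at 37 C, and ONE-Glo luminescence is read.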

The nature of test [15]: qHTS assay to identify small molecule agonists of the AP-1 signaling pathway - cell viability counter screen (AID 1159525; calls by dose curve; further: nearly all actives have a fitted effect of over 55% in size). The essentials:
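AP-1-bla ME-180 cells in Opti-MEM with 0.5% dialyzed FBS, compound exposure 5 h at 37 C in 15-point titration. Viability read in the same wells as ATP content by CellTiter-Glo luminescence, normalised to tetra-n-octylammonium bromide and DMSO controls.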

Test [16] in a line: qHTS assay to identify small molecule agonists of the AP-1 signaling pathway (AID 1159526; calls by dose curve).
The target of test [17] is Retinoic acid receptor RXR-alpha (Homo sapiens) (UniProt P19793). The experiment in a line: qHTS assay to identify small molecule agonists of the RXR signaling pathway (AID 1159527; calls by dose curve; further: nearly all actives have a fitted effect of over 35% in size). The essentials: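 Fluorescence ratio readout (460 vs 530 nm) from GeneBLAzer RXR-alpha HEK 293T cells after 16 hr compound treatment; cells seeded 5 hr beforehand in low-serum, charcoal-stripped medium.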
Retinoic acid receptor RXR-alpha (Homo sapiens), sequence (P19793 whole entry, looked up): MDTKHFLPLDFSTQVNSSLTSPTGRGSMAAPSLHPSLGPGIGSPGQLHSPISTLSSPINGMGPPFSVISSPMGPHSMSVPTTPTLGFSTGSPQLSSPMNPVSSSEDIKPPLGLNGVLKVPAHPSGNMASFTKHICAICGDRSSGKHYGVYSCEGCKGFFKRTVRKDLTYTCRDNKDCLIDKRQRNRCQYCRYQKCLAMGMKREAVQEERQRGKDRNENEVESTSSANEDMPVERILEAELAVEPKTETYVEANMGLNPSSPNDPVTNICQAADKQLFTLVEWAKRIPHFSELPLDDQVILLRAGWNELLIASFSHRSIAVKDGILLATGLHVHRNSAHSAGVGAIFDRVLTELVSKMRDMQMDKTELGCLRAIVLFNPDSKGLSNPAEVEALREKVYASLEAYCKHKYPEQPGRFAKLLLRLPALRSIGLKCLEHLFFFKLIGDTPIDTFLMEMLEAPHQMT

Test [18] has as its target Bile acid receptor (Homo sapiens) (UniProt Q96RI1). The experiment in a line: qHTS assay to identify small molecule antagonists of the farnesoid-X-receptor (FXR) signaling pathway (AID 743217; active means well fitted inhibition curve with a large enough effect in the signal ratio in the repeat runs, not every such curve was filed as active; the % refers to the signal ratio). The essentials: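 HEK 293T FXR-UAS-bla, 5000 cells/well; compound + CDCA 50 uM final; 16 h, 37 °C; B/G FRET substrate 2 h RT; fluorescence.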
Test [19] has the same target. Nature of the test: qHTS assay to identify small molecule agonists of the farnesoid-X-receptor (FXR) signaling pathway (AID 743220; active means well fitted activation curve with a large enough effect in the signal ratio in the repeat runs, not every such curve was filed as active; the % refers to the signal ratio). The essentials:
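Beta-lactamase reporter under UAS control in GeneBLAzer FXR HEK 293T cells (5000/well) measured with LiveBLAzer FRET substrate after 2 h at room temperature. Compound exposure lasted 16 h at 37C.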

In test [20] the target is Vitamin D3 receptor (Homo sapiens) (UniProt P11473). The experiment in a line: qHTS assay to identify small molecule agonists of the vitamin D receptor (VDR) signaling pathway (AID 743222; calls by dose curve). The procedure, abridged:
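VDR-bla cells, 2,000/well; 4 h preincubation 37C; cpd (DMSO) 16 h; LiveBLAzer B/G substrate 2 h RT; fluorescence intensity read.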

Records with an inconclusive call do not appear. A number with no mark means an inactive call. Active and inactive are the calls of the source. Unless noted, the call rests on the fitted dose curve; in most records, active means well fitted curve in the direction sought with a large enough effect in the repeat runs; inconclusive means weak or mixed curves; inactive means no such curve, though single readings can be large; an effect the other way counts as inactive or inconclusive.

Vitamin D3 receptor (Homo sapiens), sequence (P11473 whole entry, looked up): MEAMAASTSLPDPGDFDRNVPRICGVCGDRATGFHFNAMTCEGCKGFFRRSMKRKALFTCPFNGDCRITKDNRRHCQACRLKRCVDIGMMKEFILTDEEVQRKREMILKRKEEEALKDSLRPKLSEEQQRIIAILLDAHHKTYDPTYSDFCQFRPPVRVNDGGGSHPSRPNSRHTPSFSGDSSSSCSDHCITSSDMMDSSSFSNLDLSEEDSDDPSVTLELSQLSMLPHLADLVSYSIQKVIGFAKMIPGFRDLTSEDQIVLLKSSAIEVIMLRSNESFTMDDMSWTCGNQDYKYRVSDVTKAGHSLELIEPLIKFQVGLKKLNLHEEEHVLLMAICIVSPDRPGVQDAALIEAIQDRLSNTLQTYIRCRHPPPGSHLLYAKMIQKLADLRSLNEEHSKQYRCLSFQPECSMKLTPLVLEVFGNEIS
Peroxisome proliferator-activated receptor delta (Homo sapiens), sequence (Q03181 whole entry, looked up): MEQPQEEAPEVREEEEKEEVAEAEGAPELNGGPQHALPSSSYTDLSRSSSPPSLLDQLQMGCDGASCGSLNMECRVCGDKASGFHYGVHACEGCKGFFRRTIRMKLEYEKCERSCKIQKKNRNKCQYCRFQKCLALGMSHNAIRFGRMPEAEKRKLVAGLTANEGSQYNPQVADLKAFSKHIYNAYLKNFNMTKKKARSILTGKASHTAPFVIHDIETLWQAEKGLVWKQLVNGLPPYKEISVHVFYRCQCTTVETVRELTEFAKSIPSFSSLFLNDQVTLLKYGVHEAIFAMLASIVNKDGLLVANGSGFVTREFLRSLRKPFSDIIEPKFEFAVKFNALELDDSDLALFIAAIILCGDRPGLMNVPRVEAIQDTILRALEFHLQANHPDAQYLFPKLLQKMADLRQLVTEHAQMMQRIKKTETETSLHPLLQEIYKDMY
Bile acid receptor (Homo sapiens), sequence (Q96RI1 whole entry, looked up): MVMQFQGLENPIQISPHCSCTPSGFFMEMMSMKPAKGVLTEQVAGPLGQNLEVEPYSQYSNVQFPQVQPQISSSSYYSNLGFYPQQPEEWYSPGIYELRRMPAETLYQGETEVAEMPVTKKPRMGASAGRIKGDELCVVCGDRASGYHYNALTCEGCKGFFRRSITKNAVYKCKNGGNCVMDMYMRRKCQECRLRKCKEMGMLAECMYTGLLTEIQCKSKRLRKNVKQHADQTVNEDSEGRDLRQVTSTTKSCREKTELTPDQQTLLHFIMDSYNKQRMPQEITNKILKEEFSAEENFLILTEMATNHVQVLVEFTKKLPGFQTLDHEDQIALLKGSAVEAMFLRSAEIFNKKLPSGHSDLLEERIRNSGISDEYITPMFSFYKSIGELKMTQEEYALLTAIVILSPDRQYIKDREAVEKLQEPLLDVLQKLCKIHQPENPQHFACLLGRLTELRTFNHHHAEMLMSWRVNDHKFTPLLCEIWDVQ

`Oc1cccc(Cl)c1Cl`: the Potency entry in test [1], in test [2], in [3], in [4], in test [5] and in [6] was “inactive” throughout. Besides, the Potency entry in test [7], in [8], in [9], in [10] and in test [11] was “inactive” throughout.

Take `CCCCCON=O`: the Potency entry in test [1], in [12], in test [2], in test [3], in test [4] and in test [5] was “inactive” in each case. Further, the Potency result in test [13], in [6], in [7], in test [8], in test [9] and in test [11] was “inactive” in each case. The Potency result in test [14], in test [15], in test [16] and in test [17] was “inactive” throughout.

For the compound `O=c1[nH]c(Cl)c(Cl)cc1Cl`, the Potency result in test [1], in [12], in test [3], in test [18], in test [4] and in [19] was “inactive” in each case. The Potency entry in [20], in test [13], in [6], in test [8], in [9] and in test [10] was “inactive” each time. The Potency entry in test [11] and in test [16] was “inactive” each time.

As for `C[C@]12CC[C@H]3[C@@H](CCC4=CC(=O)CC[C@@H]43)[C@@H]1CC[C@@H]2OC(=O)CCc1ccco1`, the Potency in [1] is 26.6 µM (active); in test [2] it was 29.8 µM (active); in test [4], 21.1 µM (active); in test [6], 21.1 µM (active). Also, the Potency entry in test [20], in test [8], in test [9], in [10], in test [11] and in [15] was “inactive” each time.

`CCC(OC(C)=O)C(CC(C)NC)(c1ccccc1)c1ccccc1` (stereo not given): the Potency in test [1] is 15.5 µM (active); in test [2], 30.9 µM (active); in [4], 61.6 µM (active); in [7], 44 µM (active). Also, the Potency entry in [19], in test [20], in test [8], in test [9] and in test [10] was “inactive” throughout.
